In PubChem BioAssay AID772 (SRMLSC, 2007):
Hit rate of the full screen: of about 3,300 compounds, about 20 (0.6%) were called active.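 How the source made its calls: active means growth inhibition above 90%, meaning viable cell count cut by more than 90% versus vehicle controls; inactive means growth inhibition below 90%.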 What follows is part of a selection rich in actives, with near analogues and random picks from the rest.

Assay: HT29 colon tumor cell growth inhibition, primary screen, imaging, high content imaging, 72 h, CellTiter-Glo (AID 772);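 on condensed nuclei: condensed means nuclear area below control median minus 1.5 SD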
Conditions: HCS imaging cell count, at 10 µM, stronger effect = higher value; for condensed nuclei: measured here: percent cells with condensed nuclei
[1] = measured here: ATP CellTiter-Glo viability

O=C1[C@@H]2[C@H](C(=O)N1n1cnnc1)[C@H]1C=C[C@@H]2C1
growth inhibition: -36.7% (inactive)
growth inhibition [1]: 4.74%
condensed nuclei: 7.85%

CC1(C(=O)CSc2n[nH]c(-c3ccccc3Cl)n2)CCC(=O)O1 (stereo not drawn)
growth inhibition: -77.2% (inactive)
growth inhibition [1]: -34.5%
condensed nuclei: 2.66%

COc1cccc(-c2nnc3sc(-c4ccc(Cl)cc4)nn23)c1
growth inhibition: -127% (inactive)
growth inhibition [1]: -46.5%
condensed nuclei: 8.69%

COc1cc2nc(N3CCN(C(=O)c4ccco4)CC3)nc(N)c2cc1OC
growth inhibition: 94.7% (active)
growth inhibition [1]: 67.4%
condensed nuclei: 30.2%

COc1ccc(CSc2nnc3n(C)c(=O)c4c5c(sc4n23)CCCC5)cc1
growth inhibition: -75.3% (inactive)
growth inhibition [1]: -39.3%
condensed nuclei: 2.4%

N#C/C(=N\O)c1nc(-c2ccccc2)cs1
growth inhibition: -131% (inactive)
growth inhibition [1]: -49.8%
condensed nuclei: 3.16%

CCOC(=O)CC(=O)CSc1nc2c(cc1C#N)CCCCCC2
growth inhibition: -4.76% (inactive)
growth inhibition [1]: -61.7%
condensed nuclei: 6.69%

Clc1ccc2[nH]c3c(NCCCN4CCOCC4)ncnc3c2c1
growth inhibition: 88.5% (inactive)
growth inhibition [1]: 96.8%
condensed nuclei: 45.3%

CCOC(=O)CSc1nc(NC#N)nc(N(CC)CC)n1
growth inhibition: -10.6% (inactive)
growth inhibition [1]: -34.2%
condensed nuclei: 2.47%

COC(=O)C1=C(C)N=C2SC(C)C(=O)N2C1c1ccc(C(=O)OC)cc1 (stereo not drawn)
growth inhibition: -44.2% (inactive)
growth inhibition [1]: -32%
condensed nuclei: 6.05%

Cc1cccn2c(=O)c3cc(C#N)c(=N)n(Cc4ccncc4)c3nc12
growth inhibition: 10.6% (inactive)
growth inhibition [1]: -4.36%
condensed nuclei: 5.14%

CCN(CC)Cc1cc(C(C)=O)ccc1OCC(C)C
growth inhibition: -17.7% (inactive)
growth inhibition [1]: -47.7%
condensed nuclei: 2.8%

O=C(NCCC1=CCCCC1)c1ccc(=O)oc1
growth inhibition: 45.9% (inactive)
growth inhibition [1]: 19.6%
condensed nuclei: 21.8%

CCN(CC)c1ccc2cc(C(=O)Nc3ccccn3)c(=O)oc2c1
growth inhibition: 12.7% (inactive)
growth inhibition [1]: -23.3%
condensed nuclei: 5.56%

CCN(CC)S(=O)(=O)c1cccc2c(N(C)C)cccc12
growth inhibition: -83.5% (inactive)
growth inhibition [1]: -46.3%
condensed nuclei: 4.17%

CC(C)CCNc1nc2c(cc1C#N)COC(C)(C)C2
growth inhibition: 12.7% (inactive)
growth inhibition [1]: 2.37%
condensed nuclei: 1.81%

CCCCCCc1cc2cc(-c3nnc(-c4ccccc4O)o3)c(=O)oc2cc1O
growth inhibition: 23.4% (inactive)
growth inhibition [1]: 12.5%
condensed nuclei: 4.18%

N#CC1=C(C=Nc2ccccc2O)CCC1
growth inhibition: 2.22% (inactive)
growth inhibition [1]: -3.16%
condensed nuclei: 1.93%

CCOC(=O)c1c(SC)nc(SC)c2c1CCC2
growth inhibition: -36.8% (inactive)
growth inhibition [1]: -48%
condensed nuclei: 3.12%

Cc1ccc(C2/C(=C(/O)c3cnn(-c4ccccc4)c3C)C(=O)C(=O)N2CCN2CCOCC2)o1 (stereo not drawn)
growth inhibition: -41.7% (inactive)
growth inhibition [1]: -16.4%
condensed nuclei: 5.65%

CCCOc1ccc(Cl)cc1CN1CCOCC1
growth inhibition: -59.3% (inactive)
growth inhibition [1]: -68.7%
condensed nuclei: 3.51%
